Data on 9 compounds can be found in PubChem BioAssay (EPA / NIEHS).

Test [1] in a line: CPHEA_Stoker_NIS_Cytotoxicity: Cytotoxicity Assessment for CPHEA's Radioactive Iodide Uptake (RAIU) Assay for Sodium/Iodide Symporter (NIS) Inhibition, Stoker and Laws Labs (AID 2283897; active = hit-call score of the fitted dose curve at least 0.9, where 1 is the maximum;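 for AC50: active means loss of ATP signal versus DMSO meaning cytotoxicity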). Summed up:
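hNIS-HEK293T-EPA human kidney cells were exposed for 2 hours at room temperature to test chemicals (0.001–100uM, 0.5% final DMSO) in HEPES-buffered HBSS, pH 7.4. Viability was read as ATP content by luciferase bioluminescence, loss of signal versus DMSO.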

Test [2] is described as follows: CEETOX_H295R_OHPREG_noMTC: CeeTox H295R High-throughput Steroidogenesis Assay for OH-Pregnenolone (OHPREG), maximum tolerated concentration (MTC) filtered results only (AID 2283912). To be noted: actives raise or lower the signal. Summed up:
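H295R; 10 uM forskolin 48 h pre-stim; test cpd in DMSO (0.1% final) 48 h; media MTBE-extracted, HPLC-MS/MS for OH-pregnenolone; bidirectional fit vs DMSO; no MTC (MTT) filtering.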

Test [3] can be described thus: CEETOX_H295R_ANDR_noMTC: CeeTox H295R High-throughput Steroidogenesis Assay for Androstenedione (ANDR), maximum tolerated concentration (MTC) filtered results only (AID 2283915). To be noted: actives raise or lower the signal. Summed up: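 Androstenedione secreted into medium was measured by LC-MS/MS after MTBE extraction. Human adrenal H295R cells received 10 uM forskolin for 48 h before 48 h chemical exposure (0.1% DMSO). Gain or loss fitted against DMSO, including concentrations above the MTT-derived MTC.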

Test [4] is described as follows: CEETOX_H295R_ESTRADIOL_noMTC: CeeTox H295R High-throughput Steroidogenesis Assay for Estradiol, maximum tolerated concentration (MTC) filtered results only (AID 2283919). To be noted: actives raise or lower the signal. The gist of the method:
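Readout: dansyl-derivatized estradiol quantified by LC-MS/MS in medium from H295R cells dosed 48 h (0.1% DMSO) following 48 h forskolin (10 uM) prestimulation. Gain or loss of signal fitted against DMSO; no MTC filtering applied.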

Test [5] is described as follows: CEETOX_H295R_PROG_noMTC: CeeTox H295R High-throughput Steroidogenesis Assay for Progesterone (PROG), maximum tolerated concentration (MTC) filtered results only (AID 2283920). To be noted: actives raise or lower the signal. The gist of the method: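 Readout: medium progesterone by MTBE extraction, reverse-phase C18 HPLC, ESI-positive MS/MS. Human H295R cells, 10 uM forskolin pretreatment 48 h, chemical 48 h in 0.1% DMSO. Gain or loss fitted against DMSO baseline.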

Test [6] is described as follows: CEETOX_H295R_ESTRONE_noMTC: CeeTox H295R High-throughput Steroidogenesis Assay for Estrone, maximum tolerated concentration (MTC) filtered results only (AID 2283921). To be noted: actives raise or lower the signal. The gist of the method: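 Estrone in spent medium, quantified by tandem MS following dansyl chloride derivatization, after 48 h chemical exposure (0.1% DMSO) of forskolin-prestimulated (10 uM, 48 h) H295R cells; concentrations not MTC-filtered, bidirectional fit against DMSO.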

Test [7] can be described thus: CEETOX_H295R_TESTO_noMTC: CeeTox H295R High-throughput Steroidogenesis Assay for Testosterone (TESTO), maximum tolerated concentration (MTC) filtered results only (AID 2283924). To be noted: actives raise or lower the signal. Summed up: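 Medium testosterone, measured by HPLC-MS/MS after liquid-liquid extraction, was fitted in both directions relative to DMSO without MTC filtering. Adrenal H295R cells received 48 h chemical exposure (0.1% DMSO final) after 48 h forskolin (10 uM) prestimulation; viability by MTT.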

The target of test [8] is Thyroid hormone receptor alpha (Rattus norvegicus) + Thyroid hormone receptor beta (Rattus norvegicus) (UniProt P18113+P63059). In words: TOX21_TR_LUC_GH3_Agonist_Followup: Tox21 GH3 Thyroid Hormone Receptor Agonism Luciferase Follow-Up Assay (AID 2283939; active = hit-call score of the fitted dose curve at least 0.9, where 1 is the maximum). Summed up: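 Agonist-mode confirmatory run: 15 concentrations (5 nM to 92 uM final) on GH3 rat pituitary cells, 24 h at 37C/5% CO2, T3 as positive control. Luminescence read with ONE-Glo after 30 min.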
Chain of Thyroid hormone receptor alpha (Rattus norvegicus) + Thyroid hormone receptor beta (Rattus norvegicus) (P63059 whole entry, looked up): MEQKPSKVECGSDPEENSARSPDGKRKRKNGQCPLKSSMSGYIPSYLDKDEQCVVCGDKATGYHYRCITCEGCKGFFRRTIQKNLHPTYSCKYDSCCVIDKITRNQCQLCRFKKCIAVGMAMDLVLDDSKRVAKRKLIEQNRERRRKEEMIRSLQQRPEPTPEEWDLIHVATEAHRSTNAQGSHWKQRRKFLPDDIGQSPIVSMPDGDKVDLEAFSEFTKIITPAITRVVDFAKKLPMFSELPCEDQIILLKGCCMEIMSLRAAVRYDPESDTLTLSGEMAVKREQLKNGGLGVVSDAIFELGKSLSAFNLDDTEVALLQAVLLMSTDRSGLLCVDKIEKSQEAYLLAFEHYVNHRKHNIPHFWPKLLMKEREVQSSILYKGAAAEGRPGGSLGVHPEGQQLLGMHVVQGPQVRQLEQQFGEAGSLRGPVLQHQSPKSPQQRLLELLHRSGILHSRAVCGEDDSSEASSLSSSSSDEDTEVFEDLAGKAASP
Chain of Thyroid hormone receptor alpha (Rattus norvegicus) + Thyroid hormone receptor beta (Rattus norvegicus) (P18113 whole entry, looked up): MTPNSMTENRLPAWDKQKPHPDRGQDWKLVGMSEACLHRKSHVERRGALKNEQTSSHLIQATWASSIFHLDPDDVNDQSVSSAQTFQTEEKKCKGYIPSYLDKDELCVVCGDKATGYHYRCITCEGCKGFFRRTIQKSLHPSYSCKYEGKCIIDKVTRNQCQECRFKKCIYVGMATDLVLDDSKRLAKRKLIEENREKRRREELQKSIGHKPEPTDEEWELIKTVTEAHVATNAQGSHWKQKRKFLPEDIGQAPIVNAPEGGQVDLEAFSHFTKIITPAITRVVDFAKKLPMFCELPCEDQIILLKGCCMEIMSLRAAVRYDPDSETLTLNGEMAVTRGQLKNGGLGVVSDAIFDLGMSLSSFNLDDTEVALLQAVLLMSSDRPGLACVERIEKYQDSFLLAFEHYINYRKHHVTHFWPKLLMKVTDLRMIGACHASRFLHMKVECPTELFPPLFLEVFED

The next test concerns the target THRA (gene 7067) (UniProt P10827). The experiment in a line: TOX21_TRA_COA_Agonist_Followup_ratio: Tox21 Thyroid Hormone Receptor alpha Agonism through Coactivator Recruitment Follow-Up Assay, Ratio (AID 2283948). The gist of the method: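 Agonist-mode biochemical TR-FRET with TRα LBD and SRC-2 coactivator peptide; activity expressed as percent of T3 response over DMSO baseline.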

For test [9], the target named is THRB (gene 7068) (UniProt P10828). In words: TOX21_TRB_BLA_Agonist_Followup_ratio: Tox21 Thyroid Hormone Receptor beta Agonism Beta-lactamase (BLA) Follow-Up Assay, Ratio (AID 2283954; active = hit-call score of the fitted dose curve at least 0.9, where 1 is the maximum). The gist of the method: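 Agonist mode: compounds (11-point, triplicate) incubated 18 h with HEK293T cells carrying GAL4-DBD/human TRβ-LBD and UAS-β-lactamase. Blue/green (460/530 nm) FRET ratio read after 2 h CCF4-AM loading; CellTiter-Glo viability run in the same plates.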
Chain of THRB (gene 7068) (P10828 whole entry, looked up, the tested form may be a part): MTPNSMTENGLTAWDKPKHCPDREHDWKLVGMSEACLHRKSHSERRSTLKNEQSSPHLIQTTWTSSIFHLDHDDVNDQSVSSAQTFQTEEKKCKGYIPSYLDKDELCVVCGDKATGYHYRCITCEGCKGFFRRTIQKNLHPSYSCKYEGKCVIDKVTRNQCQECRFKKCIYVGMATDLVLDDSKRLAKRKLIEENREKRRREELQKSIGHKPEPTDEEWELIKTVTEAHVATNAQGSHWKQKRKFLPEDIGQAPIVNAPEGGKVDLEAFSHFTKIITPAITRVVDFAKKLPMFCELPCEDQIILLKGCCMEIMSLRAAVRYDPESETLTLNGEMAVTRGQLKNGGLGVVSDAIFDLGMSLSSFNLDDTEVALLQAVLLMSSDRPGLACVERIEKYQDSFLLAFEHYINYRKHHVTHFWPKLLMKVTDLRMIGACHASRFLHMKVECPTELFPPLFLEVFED

For test [10] the target is unchanged. The experiment in a line: TOX21_TRB_COA_Agonist_Followup_ratio: Tox21 Thyroid Hormone Receptor beta Agonism through Coactivator Recruitment Follow-Up Assay, Ratio (AID 2283963). The gist of the method:
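GST-TRb LBD 5.0 nM + 0.10% BSA + cpd; add fluorescein-SRC-2 200 nM / Tb anti-GST Ab 2 nM; TR-FRET ex 340, em 520:495; norm DMSO 0%, T3 100%.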

Test [11] addresses Retinoic acid receptor RXR-alpha (Homo sapiens) (UniProt P19793). In words: TOX21_TR_RXR_BLA_Agonist_Followup_ratio: Tox21 Thyroid Hormone Receptor beta Retinoid X Receptor alpha (RXRa) Agonism Beta-lactamase (BLA) Follow-Up Assay, Ratio (AID 2283968; active = hit-call score of the fitted dose curve at least 0.9, where 1 is the maximum). Summed up:
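Read-out: blue/green (460:530 nm) FRET ratio from cleaved vs uncleaved CCF4 substrate, fitted for gain of signal relative to DMSO. Cells: HEK293T with RXRa-UAS-bla reporter; 16 h compound exposure, 11 concentrations, triplicate.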

A short description of test [12]: CEETOX_H295R_OHPROG_noMTC: CeeTox H295R High-throughput Steroidogenesis Assay for OH-Progesterone (OHPROG), maximum tolerated concentration (MTC) filtered results only (AID 2283914). To be noted: actives raise or lower the signal. Summed up:
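Medium hormone measured by reverse-phase C18 HPLC with positive electrospray MS/MS after MTBE liquid-liquid extraction. Cells had 48 h forskolin (10 uM) prestimulation, then 48 h chemical dosing. Gain or loss of signal fitted relative to DMSO baseline.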

Test [13] has as its target THRB (gene 7068) (UniProt P10828). The experiment in a line: TOX21_TRB_BLA_Antagonist_Followup_ratio: Tox21 Thyroid Hormone Receptor beta Antagonism Beta-lactamase (BLA) Follow-Up Assay, Ratio (AID 2283958; active = hit-call score of the fitted dose curve at least 0.9, where 1 is the maximum). The gist of the method:
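Read-out: blue/green (460:530 nm) ratio of cleaved to uncleaved CCF4-AM after 2 h at room temperature, fitted against DMSO baseline. HEK293T UAS-bla cells carrying GAL4-human TRβ LBD were exposed 18 h, 37C/5% CO2.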

Test [14] in a line: TOX21_TRB_BLA_Antagonist_Followup_viability: Viability Assessment in the Tox21 Thyroid Hormone Receptor beta Antagonism Beta-lactamase (BLA) Follow-Up Assay (AID 2283961; active = hit-call score of the fitted dose curve at least 0.9, where 1 is the maximum). Summed up:
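In the same wells as the reporter read, cell health was gauged by CellTiter-Glo ATP luminescence, with signal loss indicating reduced viability. Cells had been exposed to test compounds for 18 h.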

Test [15] has as its target THRB (gene 7068) (UniProt P10828). In words: TOX21_TRB_COA_Antagonist_Followup_ratio: Tox21 Thyroid Hormone Receptor beta Antagonism through Coactivator Recruitment Follow-Up Assay, Ratio (AID 2283967; active = hit-call score of the fitted dose curve at least 0.9, where 1 is the maximum). The gist of the method: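 GST-TRb LBD 5.0 nM + 0.10% BSA, compound added; fluorescein-SRC-2 peptide 200 nM, Tb-anti-GST Ab 2 nM. TR-FRET, ex 340 / em 520:495 ratio. Norm: DMSO 0%, T3 100%.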

Results filed as inconclusive are left out. Active and inactive are the calls of the source. Rule for the calls, unless noted: active = hit-call score of the fitted dose curve at least 0.9, where 1 is the maximum; inactive = score below 0.9.

Chain of THRA (gene 7067) (P10827 whole entry, looked up, the tested form may be a part): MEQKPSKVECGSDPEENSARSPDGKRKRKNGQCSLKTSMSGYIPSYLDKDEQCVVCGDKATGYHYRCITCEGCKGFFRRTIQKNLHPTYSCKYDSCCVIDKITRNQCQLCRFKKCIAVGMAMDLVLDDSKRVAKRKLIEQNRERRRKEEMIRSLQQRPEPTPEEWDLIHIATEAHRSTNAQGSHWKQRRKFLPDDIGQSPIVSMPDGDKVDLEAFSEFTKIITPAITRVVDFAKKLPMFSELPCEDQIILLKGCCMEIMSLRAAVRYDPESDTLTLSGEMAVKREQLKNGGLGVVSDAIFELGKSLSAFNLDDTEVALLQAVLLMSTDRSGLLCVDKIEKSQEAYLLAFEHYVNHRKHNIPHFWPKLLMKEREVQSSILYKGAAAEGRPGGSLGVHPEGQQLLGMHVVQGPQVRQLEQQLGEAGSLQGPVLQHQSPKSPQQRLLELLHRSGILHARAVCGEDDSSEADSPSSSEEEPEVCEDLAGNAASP
Chain of Retinoic acid receptor RXR-alpha (Homo sapiens) (P19793 whole entry, looked up): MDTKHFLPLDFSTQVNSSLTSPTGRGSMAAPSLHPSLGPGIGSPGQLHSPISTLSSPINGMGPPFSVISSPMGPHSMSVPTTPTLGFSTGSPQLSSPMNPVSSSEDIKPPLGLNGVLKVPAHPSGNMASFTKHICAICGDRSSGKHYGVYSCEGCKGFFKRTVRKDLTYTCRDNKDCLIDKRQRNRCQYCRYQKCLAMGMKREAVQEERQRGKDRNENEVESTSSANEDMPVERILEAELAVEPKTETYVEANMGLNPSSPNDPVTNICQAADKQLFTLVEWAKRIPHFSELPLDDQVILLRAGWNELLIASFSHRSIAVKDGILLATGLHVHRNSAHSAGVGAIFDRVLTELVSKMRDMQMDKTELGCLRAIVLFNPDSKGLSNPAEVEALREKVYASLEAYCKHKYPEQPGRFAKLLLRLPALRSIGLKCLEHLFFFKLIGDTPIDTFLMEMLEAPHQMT

On to `CC(=O)OC(C)(C)C`, for which the result in test [1] was inactive.
Still for that read-out and setting: in the case of `[Na+]` it was “inactive”; in that of `CCCCCC1CCC(=O)O1` (centres undefined), “inactive”.
With `COc1cc(OC)c2ccc(=O)oc2c1`, the result in test [2], in test [3], in test [4], in [5], in test [6] and in test [7] was inactive.
For the compound `CCCCCCC(C)O` (centres undefined), the outcome (in test [8]; with THRA (gene 7067); with THRB (gene 7068) [9]; in the test with THRB (gene 7068) [10]; in test [11]) was inactive.
Turning to `O=C(c1ccc(OCCN2CCCCC2)cc1)c1c(-c2ccc(O)cc2)sc2cc(O)ccc12`, the AC50 – broadly, the midpoint of the concentration-response curve, whichever way the signal moves – in [1] is 9.92 µM (active).
On to `COC(=O)c1ccc(C(=O)OC)cc1`, for which the call in test [2], in test [12], in [4] and in test [6] was inactive.
Regarding `CC(=O)C1=C(C)[C@@H]2C[C@@]3(C1)[C@H](C)CC[C@H]3C2(C)C`, in [1], the outcome was inactive.
For the compound `C#C[C@]1(O)CC[C@H]2[C@@H]3CCc4cc(O)ccc4[C@H]3CC[C@@]21C`, the result (in [1]; in test [14]; with THRB (gene 7068) [15]) was inactive. Further, in the test with THRB (gene 7068) [13], the AC50 is 38.3 µM (active).
